KCNH2 3.1 inh = inhibitors of human KCNH2 3.1 potassium channel isoform. U2OS KCNH2 3.1, thallium flux FluxOr; stronger effect = lower value. activity change, % (tested at about 1.8 µM). 340,000 compounds, 0.95% hits. AID 720553;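 active = maximum activity change below -70%; inconclusive = maximum activity change from -70% to -50%; inactive = maximum activity change above -50%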;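 note: thallium influx rate constant from kinetic fluorescence after stimulation buffer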
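U2OS cells transduced with KCNH2 3.1 mutant virus (1.77 x 10^8 /mL, 4 h), plated overnight at 37 C, loaded 45 min with FluxOr dye plus Red40 quencher. Thallium flux rate constant from kinetic reads after stimulation buffer, normalised to controls.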
TRPV1 ag = human TRPV1 agonism | TRPV1-expressing cells, Fluo-8 calcium influx, agonist mode | activation, % at 8.33 µM | 320,000 compounds, 0.19% hits; in the data active = activation above about 80%; inconclusive = between about 30% and that limit
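Cells expressing TRPV1 were dye-loaded with Fluo-8 and read kinetically: 10 s baseline, 3 min after compound (agonist portion), then 2 min after EC20 capsaicin (allosteric enhancer portion). Calcium-bound dye fluorescence at 480/520 nm.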
hERG WT inh = blocks the wildtype human KCNH2 potassium channel | Q12809 | U2OS, BacMam KCNH2, thallium flux FluxOr; stronger effect = lower value | activity change, % at 1.84 µM | 340,000 compounds, 0.37% hits | AID 720551;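 active = maximum activity change below -70%; inconclusive = maximum activity change between -70% and -50%; inactive = maximum activity change above -50%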
Target sequence (Q12809 whole entry, looked up): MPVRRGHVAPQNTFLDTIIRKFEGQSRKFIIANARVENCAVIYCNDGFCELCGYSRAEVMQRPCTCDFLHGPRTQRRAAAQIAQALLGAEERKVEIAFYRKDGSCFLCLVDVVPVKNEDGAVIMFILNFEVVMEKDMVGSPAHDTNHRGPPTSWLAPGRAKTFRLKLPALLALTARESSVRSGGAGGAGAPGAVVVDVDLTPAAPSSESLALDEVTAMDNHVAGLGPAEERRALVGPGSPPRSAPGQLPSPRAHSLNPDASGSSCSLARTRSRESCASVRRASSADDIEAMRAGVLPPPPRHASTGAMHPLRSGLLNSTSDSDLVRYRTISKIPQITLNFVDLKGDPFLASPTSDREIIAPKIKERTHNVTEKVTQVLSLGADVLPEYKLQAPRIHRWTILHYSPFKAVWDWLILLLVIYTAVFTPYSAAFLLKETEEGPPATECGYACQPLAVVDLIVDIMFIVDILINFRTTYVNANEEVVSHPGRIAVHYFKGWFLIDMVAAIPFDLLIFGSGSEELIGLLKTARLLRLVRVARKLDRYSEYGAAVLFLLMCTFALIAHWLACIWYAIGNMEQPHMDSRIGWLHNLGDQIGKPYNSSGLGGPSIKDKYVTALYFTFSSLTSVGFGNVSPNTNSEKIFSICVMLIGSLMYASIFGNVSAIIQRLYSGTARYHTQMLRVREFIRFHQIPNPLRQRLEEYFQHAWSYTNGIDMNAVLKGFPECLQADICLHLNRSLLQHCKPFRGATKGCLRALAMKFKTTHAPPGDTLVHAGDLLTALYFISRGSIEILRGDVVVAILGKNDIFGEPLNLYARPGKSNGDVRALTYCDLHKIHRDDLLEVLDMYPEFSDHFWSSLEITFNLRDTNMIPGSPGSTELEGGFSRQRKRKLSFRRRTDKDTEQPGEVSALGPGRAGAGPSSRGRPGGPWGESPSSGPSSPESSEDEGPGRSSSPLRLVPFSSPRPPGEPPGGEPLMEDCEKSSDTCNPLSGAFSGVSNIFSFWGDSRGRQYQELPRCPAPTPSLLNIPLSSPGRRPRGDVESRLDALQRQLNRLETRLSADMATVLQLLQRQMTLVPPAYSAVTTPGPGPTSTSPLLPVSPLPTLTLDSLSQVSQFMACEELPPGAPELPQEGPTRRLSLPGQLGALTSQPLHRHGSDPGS
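U2OS cells transduced with wild-type KCNH2 virus are loaded with FluxOr dye for 45 min, and thallium flux is measured in kinetic reads before and after stimulation buffer. Rate constants are normalized to DMSO controls.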
TRPV1 potentiator = potentiators of human vanilloid receptor 1 (TRPV1); Q8NER1; TRPV1-expressing cells, Fluo-8 calcium influx, capsaicin EC20 potentiation; potentiation, % at 8.33 µM; 320,000 compounds, 0.02% hits; in the data active = potentiation above about 80%; inconclusive = between about 30% and that limit
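TRPV1-expressing cells were cultured overnight at 35.5C and loaded with Fluo-8 calcium dye for 40 to 90 min at room temperature. After a 10 s baseline, compound was added and calcium influx was read kinetically for 3 min (ex 480/em 520 nm).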
Numbers stand for hits. Hits are enriched below; roughly 1.2% of the tested compounds scored in any of these assays.

Results for N#CCC(=O)N/N=C/c1ccc(Cl)cc1 ?
KCNH2 3.1 inh: -73.3; TRPV1 ag: inactive; hERG WT inh: inactive; TRPV1 potentiator: inactive

What do the screens show for `COc1ccc(NC(=O)c2cccn(CC=C(C)C)c2=O)cc1`?
KCNH2 3.1 inh: -101.7; TRPV1 ag: inconclusive; hERG WT inh: inactive; TRPV1 potentiator: inactive

What do the screens show for `O=c1c2cn[nH]c2nc(SCc2c(F)cccc2F)n1-c1ccc(Cl)cc1`?
KCNH2 3.1 inh: inactive; TRPV1 ag: inactive; hERG WT inh: -229.9; TRPV1 potentiator: inactive

What do the screens show for `CCN1CCN(C(c2cccs2)C(C)NS(=O)(=O)c2ccccc2)CC1` (stereo not drawn)?
KCNH2 3.1 inh: inactive; TRPV1 ag: inactive; hERG WT inh: inactive; TRPV1 potentiator: inactive

Results for Cc1c(NC(=S)NC(=O)c2ccc(COc3ccccc3)cc2)cccc1C(=O)O ?
KCNH2 3.1 inh: inactive; TRPV1 ag: inactive; hERG WT inh: -231; TRPV1 potentiator: inactive

Results for CC1CN(c2nc3c(c(=O)n(Cc4ccc(Cl)cc4)c(=O)n3C)n2C)CC(C)O1 (stereo not drawn) ?
KCNH2 3.1 inh: inactive; TRPV1 ag: 106; hERG WT inh: inactive; TRPV1 potentiator: inactive

What do the screens show for `COc1cc(NC(=O)c2ccccc2)c(OC)cc1NC(=O)CN1C(=O)N(C)C2(CCCCC2)C1=O`?
KCNH2 3.1 inh: inactive; TRPV1 ag: inactive; hERG WT inh: inactive; TRPV1 potentiator: inactive

Results for Cc1ccccc1C(=O)/C=C1/SCC(=O)N1C ?
KCNH2 3.1 inh: -82; TRPV1 ag: inactive; hERG WT inh: inactive; TRPV1 potentiator: inactive

How did CCOC(=O)N1CCC(NC(=O)CCN2C(=O)COc3ccccc32)CC1 do in these assays?
KCNH2 3.1 inh: inactive; TRPV1 ag: inactive; hERG WT inh: -253; TRPV1 potentiator: inactive

How did Cc1ccc(C(=O)c2c3ccc(C(F)(F)F)cc3[n+]([O-])n2CCCC(N)=O)cc1 do in these assays?
KCNH2 3.1 inh: -79; TRPV1 ag: inconclusive; hERG WT inh: inactive; TRPV1 potentiator: inactive

Results for Cc1cc(/C=C2\Cc3ccccc3C2=O)c(C)n1-c1ccccc1 ?
KCNH2 3.1 inh: inactive; TRPV1 ag: 86.0; hERG WT inh: inactive; TRPV1 potentiator: inactive

How did COc1ccc(OC(C)C(=O)Nc2ccccc2F)cc1 (stereo not drawn) do in these assays?
KCNH2 3.1 inh: inactive; TRPV1 ag: inactive; hERG WT inh: inactive; TRPV1 potentiator: inactive

How did COc1ccc(O)c(-c2[nH]ncc2C(=O)c2cccc(C)c2)c1 do in these assays?
KCNH2 3.1 inh: -109; TRPV1 ag: inactive; hERG WT inh: inactive; TRPV1 potentiator: inactive

What do the screens show for `COC(=O)c1c(N)sc(Cc2ccccc2)c1C`?
KCNH2 3.1 inh: -103; TRPV1 ag: inactive; hERG WT inh: inactive; TRPV1 potentiator: inactive

Results for Cc1nc(NC(=O)CSc2nnc(C)n2CC2CCCO2)sc1C (stereo not drawn) ?
KCNH2 3.1 inh: inactive; TRPV1 ag: inactive; hERG WT inh: -188.1; TRPV1 potentiator: inactive

How did COCCCNS(=O)(=O)c1ccc2c3c(cccc13)C(=O)S2 do in these assays?
KCNH2 3.1 inh: -138; TRPV1 ag: inactive; hERG WT inh: -132; TRPV1 potentiator: inactive

What do the screens show for `O=C(CNC(=O)/C(=C\c1ccccc1)NC(=O)c1ccc(Br)cc1)OCc1ccccc1`?
KCNH2 3.1 inh: inconclusive; TRPV1 ag: inactive; hERG WT inh: inactive; TRPV1 potentiator: inactive

What do the screens show for `COc1ccc([C@H]2N[C@]3(CCCN(Cc4ccccc4)C3=O)[C@H]3C(=O)N(Cc4ccccc4)C(=O)[C@@H]23)cc1`?
KCNH2 3.1 inh: inactive; hERG WT inh: inactive

What do the screens show for `CN(Cc1ccc(OC(F)F)cc1)C(=O)c1cccc(S(=O)(=O)N2CCN(Cc3ccccc3)CC2)c1`?
KCNH2 3.1 inh: inactive; hERG WT inh: inactive

How did CCN1CCN(CCCN(Cc2ccco2)C(=S)Nc2ccccc2Cl)CC1 do in these assays?
KCNH2 3.1 inh: inactive; TRPV1 ag: inactive; hERG WT inh: inactive; TRPV1 potentiator: 128

Results for CN1CCC(N(C)CC(=O)Nc2ccc3c(c2)OC(F)(F)O3)CC1 ?
KCNH2 3.1 inh: inactive; hERG WT inh: inactive

Results for COc1ccccc1S(=O)(=O)NCc1ccc(C(=O)NC2CCC(O)CC2)cc1 (stereo not drawn) ?
KCNH2 3.1 inh: inactive; TRPV1 ag: inactive; hERG WT inh: inactive; TRPV1 potentiator: inactive

Results for CCN1CCN(c2ccc(S(=O)(=O)N3CCCCC3)cc2NC(=O)/C=C/c2ccc([N+](=O)[O-])cc2)CC1 ?
KCNH2 3.1 inh: -75.9; TRPV1 ag: inactive; hERG WT inh: inactive; TRPV1 potentiator: inactive

What do the screens show for `CCOC(=O)c1c(C)nc2sccn12`?
KCNH2 3.1 inh: -95; TRPV1 ag: inactive; hERG WT inh: inactive; TRPV1 potentiator: inactive

What do the screens show for `Cc1cc(C=C2C(=O)c3ccccc3C2=O)c(C)n1-c1ccccc1`?
KCNH2 3.1 inh: inactive; TRPV1 ag: inactive; hERG WT inh: inactive; TRPV1 potentiator: inactive

What do the screens show for `Cc1ccc(OC(C)C(=O)Nc2cccc(S(=O)(=O)N3CCCCCC3)c2)cc1` (stereo not drawn)?
KCNH2 3.1 inh: inactive; hERG WT inh: inactive

What do the screens show for `COc1cccc(CN2CCc3ccc(NC(=O)CCc4ccc(C)cc4)cc3C2)c1O`?
KCNH2 3.1 inh: -81; TRPV1 ag: inactive; hERG WT inh: inactive; TRPV1 potentiator: inactive

Results for CC/C(=N\NC(=O)CNC(=O)/C=C/c1ccc(OC)cc1)c1ccccc1 ?
KCNH2 3.1 inh: inactive; TRPV1 ag: inactive; hERG WT inh: -136.3; TRPV1 potentiator: inactive

How did Cc1ccc(NC(=O)c2cc(S(=O)(=O)N3CCOCC3)cs2)cc1 do in these assays?
KCNH2 3.1 inh: inactive; TRPV1 ag: 81; hERG WT inh: inactive; TRPV1 potentiator: inactive

How did Cc1ccc(C(=O)N/C(=C\c2ccc(-c3ccc(Br)cc3)o2)C(=O)NCCCN(C)C)cc1 do in these assays?
KCNH2 3.1 inh: inactive; TRPV1 ag: inactive; hERG WT inh: -80.3; TRPV1 potentiator: inactive

How did Cc1cccc(NC(=O)CN2C(=O)S/C(=C\c3ccc(O)c([N+](=O)[O-])c3)C2=O)c1 do in these assays?
KCNH2 3.1 inh: inactive; TRPV1 ag: inactive; hERG WT inh: inactive; TRPV1 potentiator: 84

Results for Cc1ccc(NC(=O)CN2C(=O)S/C(=C\c3cc(C)n(C)c3C)C2=O)cc1 ?
KCNH2 3.1 inh: -93; TRPV1 ag: inactive; hERG WT inh: inactive; TRPV1 potentiator: inactive

What do the screens show for `O=C(O)Cn1c(CC(=O)N2CCCC2)nc2ccccc21`?
KCNH2 3.1 inh: -169.1; TRPV1 ag: inactive; hERG WT inh: inactive; TRPV1 potentiator: inactive

How did COc1cccc(-c2nn(C)c3sc(C(=O)NCc4ccc(C)o4)cc23)c1 do in these assays?
KCNH2 3.1 inh: inactive; TRPV1 ag: inactive; hERG WT inh: inactive; TRPV1 potentiator: inactive

How did COc1cc(NS(=O)(=O)c2cc(C(=O)NCCc3ccccn3)ccc2OC)cc(OC)c1 do in these assays?
KCNH2 3.1 inh: inactive; hERG WT inh: inactive

What do the screens show for `Cc1ccc(Cn2c(=N)c(C(=O)NCC3CCCO3)cc3c(=O)n4ccccc4nc32)cc1` (stereo not drawn)?
KCNH2 3.1 inh: inactive; TRPV1 ag: inconclusive; hERG WT inh: inactive; TRPV1 potentiator: inactive

How did CC1CCCC(C)N1CCCNC(=O)c1ccc2nc(N3CCOCC3)sc2c1 (stereo not drawn) do in these assays?
KCNH2 3.1 inh: inactive; TRPV1 ag: inactive; hERG WT inh: inactive; TRPV1 potentiator: inactive

How did Cc1ccc(CN2CCN(CCCn3cnc4c(OCc5ccccc5)ncnc43)CC2)cc1 do in these assays?
KCNH2 3.1 inh: -97; hERG WT inh: -127
